Measurements: paper PMC5540273 (PLoS ONE, 2017)

Test system: ERBB2
Details: concentration: 1 μM,replicates: in singlicate; n = 1
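Note: KINOMEscan kinase panel screen.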

`C[C@@H]1CCN(C(=O)CC#N)C[C@@H]1N(C)c1ncnc2[nH]ccc12` was tested. Which “%Inh” value did it give?
Its value is 0%.

How did the “%Inh” value turn out when `CCN(CC)CCCCNc1ncc2cc(-c3c(Cl)cccc3Cl)c(NC(=O)NC(C)(C)C)nc2n1` was run?
The value was 35%.

How did the “%Inh” value turn out when `CC(C)N1C(=O)Cc2cc(Nc3ncc(C(F)(F)F)c(NCc4cccc(S(C)(=O)=O)c4)n3)ccc21` was run?
The value was 15%.

Which “%Inh” value does the source give for `Cl.Cl.NC[C@H](Cc1ccc(C(F)(F)F)cc1)NC(=O)c1cc(Br)c(-c2ccnc3[nH]ccc23)s1` [GSK1487252] here?
The value was 9%.

For `Cc1n[nH]c2ccc(-c3cc(OC[C@@H](N)Cc4ccccc4)cnc3-c3ccoc3)cc12.O=C(O)C(F)(F)F.O=C(O)C(F)(F)F` [GSK507358], which “%Inh” value is on record?
The value was 77%.

For `Cc1cc2cn[nH]c2cc1-c1cccc2c(N)c(C(N)=O)nnc12`, which “%Inh” value is on record?
The value was 14%.

Which “%Inh” value does the source give for `COc1ccc(C[C@@H](CN)NC(=O)c2cc(Br)c(-c3ccnc4[nH]ccc34)s2)cc1.Cl.Cl` [GSK1389063] here?
Its value is 25%.

How did the “%Inh” value turn out when `O=C(NCCNc1ccnc(NCc2ccc(F)cc2)n1)c1cc2ccccc2s1` [GSK1379944] was run?
The value was 13%.

Which “%Inh” value does the source give for `C[C@H]1Oc2cc(cnc2N)-c2c(nn(C)c2C#N)CN(C)C(=O)c2ccc(F)cc21` here?
The value was 28%.

Which “%Inh” value does the source give for `O=C(NCCCN1CCOC1=O)c1cnc(NCc2cc(Cl)ccc2Cl)nc1NC1CCCC1` here?
Its value is 46%.

For `NC(=O)c1cc(-c2ccccc2)cc2c(C3CCNCC3)c[nH]c12` [GSK301362], which “%Inh” value is on record?
The value was 16%.

Which “%Inh” value does the source give for `CN(C)CCOc1ccc(-c2cc(-c3c[nH]nc3-c3ccccn3)ccn2)cc1` [GW835314] here?
The value was 0%.

With `C[C@@H](Oc1cc(-c2cnn(C3CCNCC3)c2)cnc1N)c1c(Cl)ccc(F)c1Cl` as the compound, how does the “%Inh” value read?
Its value is 7%.

How did the “%Inh” value turn out when `Cc1occc1-c1nc(N)c(OC[C@@H](N)Cc2c[nH]c3ccccc23)cc1-c1cc2c(C)n[nH]c2cn1` [GSK1660450] was run?
The value was 79%.

Test system: ERBB3
Details: concentration: 1 μM,replicates: in singlicate; n = 1

How did the “%Inh” value turn out when `CCN(CC)CCOc1ccc(Nc2ncc3cc(-c4c(Cl)cccc4Cl)c(=O)n(C)c3n2)cc1` [SB-601273] was run?
The value was 99.4%.

`Cc1cc(C(=O)Nc2ccc(Oc3ccc4nc(NC(=O)C5CC5)cn4n3)cc2)nn1-c1ccccc1` was tested. Which “%Inh” value did it give?
Its value is 87%.

With `Cl.Oc1cc(-c2nc(-c3ccccc3)[nH]c2-c2ccncc2)ccc1Cl` [SB-386023] as the compound, how does the “%Inh” value read?
The value was 0%.

`CNC(=O)c1ccccc1Sc1ccc2c(/C=C/c3ccccn3)n[nH]c2c1` was tested. Which “%Inh” value did it give?
Its value is 1%.

With `Cc1ccc2c(-c3ccncc3)c(-c3ccc(F)cc3)nn2c1.Cl` [GW461484] as the compound, how does the “%Inh” value read?
Its value is 0%.

`CN(C)CC(O)COc1ccc(Nc2nccc(-c3cnn4nc(N5CCOCC5)ccc34)n2)cc1` (centres unmarked) [GW767488] was tested. Which “%Inh” value did it give?
Its value is 40%.

`Cl.Cl.Nc1nc(-c2ccc3c(N)n[nH]c3c2)cc(N2CCCC(NC(=O)c3ccccc3)C2)n1` (centres unmarked) [GSK2286775] was tested. Which “%Inh” value did it give?
Its value is 0%.

For `CCn1c(-c2nonc2N)nc2c(C#CC(C)(C)O)nc(OCCN)cc21.Cl.Cl` [GSK902056], which “%Inh” value is on record?
Its value is 0%.

For `CC(C)Nc1cc(-c2ccc3c(N)n[nH]c3c2)nc(N)n1` [GSK2221681], which “%Inh” value is on record?
Its value is 0%.

Which “%Inh” value does the source give for `Cl.Cl.NC[C@H](CC1CCCCC1)NC(=O)c1cc(Br)c(-c2ccnc3[nH]ccc23)s1` [GSK1581427] here?
The value was 0%.

With `Cc1ccc(-n2nc(C(C)(C)C)cc2NC(=O)Nc2ccc(OCCN3CCOCC3)c3ccccc23)cc1` [GW839464] as the compound, how does the “%Inh” value read?
The value was 26%.

With `Nc1nc(Nc2ccccc2)cc(-c2ccc3c(N)n[nH]c3c2)n1` [GSK2225749] as the compound, how does the “%Inh” value read?
Its value is 0%.

`C[C@@H]1CCN(C(=O)CC#N)C[C@@H]1N(C)c1ncnc2[nH]ccc12` was tested. Which “%Inh” value did it give?
The value was 0%.

With `C=CC(=O)Nc1cc2c(Nc3ccc(F)c(Cl)c3)ncnc2cc1OCCCN1CCOCC1` [GW781483] as the compound, how does the “%Inh” value read?
The value was 83%.

With `CCN(CC)CCCCNc1ncc2cc(-c3c(Cl)cccc3Cl)c(NC(=O)NC(C)(C)C)nc2n1` as the compound, how does the “%Inh” value read?
Its value is 68%.

With `CC(C)N1C(=O)Cc2cc(Nc3ncc(C(F)(F)F)c(NCc4cccc(S(C)(=O)=O)c4)n3)ccc21` as the compound, how does the “%Inh” value read?
The value was 13%.

For `Cl.Cl.NC[C@H](Cc1ccc(C(F)(F)F)cc1)NC(=O)c1cc(Br)c(-c2ccnc3[nH]ccc23)s1` [GSK1487252], which “%Inh” value is on record?
The value was 0%.

For `Cc1n[nH]c2ccc(-c3cc(OC[C@@H](N)Cc4ccccc4)cnc3-c3ccoc3)cc12.O=C(O)C(F)(F)F.O=C(O)C(F)(F)F` [GSK507358], which “%Inh” value is on record?
Its value is 0%.
